Many of the other results were omitted from the sample, so hits are more common in it than they were.
DT40 TDP1 CPT: qHTS for Inhibitors of human tyrosyl-DNA phosphodiesterase 1 (TDP1): qHTS in cells in presence of CPT. chicken DT40 Tdp1-/-;hTDP1 cells + 20 nM CPT, ATP luminescence, 48 h. 12% of 420,000 active. Potency, µM (doses to about 46.2 µM), inactives show at the top dose activity change, negative = growth inhibition, usual class: inhibitors. AID 686979, 2013; also: potency is read from the fitted curve at half-maximal effect; nearly all actives have a fitted effect of over 55% in size
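Cell growth measured by CellTiter-Glo luminescence after a minimum 48 h, 37 C compound exposure with 20 nM CPT in Tdp1-knockout DT40 cells stably expressing hTDP1, seeded 400/well; qHTS titration format.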
TDP1 cell noCPT: qHTS for Inhibitors of human tyrosyl-DNA phosphodiesterase 1 (TDP1): qHTS in cells in absence of CPT | Potency, µM (doses to about 46.2 µM), for inactives: at the highest dose activity change, negative = growth inhibition, actives largely listed as inhibitors | DT40 Tdp1-/- hTDP1 cells, no CPT, ATP luminescence, 48 h | 15% of 420,000 active; also: potency is read from the fitted curve at half-maximal effect; nearly all actives have a fitted effect of over 55% in size
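Chicken DT40 Tdp1-/- cells complemented with human TDP1, screened without camptothecin (DMSO vehicle only), 400 cells/well. Compounds pin-transferred, cells incubated at 37 °C for at least 48 hr. Growth read as ATP-dependent luminescence (CellTiter-Glo, 30 min at RT).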
ALOX12 inh: Primary qHTS assay for inhibitors of human arachidonate 12S-lipoxygenase (ALOX12): Round 2; purified 12hLO, xylenol orange hydroperoxide absorbance; AID 1671190, 2021; Potency, µM (series often up to 108 µM), for inactives: at the top dose activity change, negative = inhibition, usual class: inhibitors; 1.1% of 580,000 active; also: potency is read from the fitted curve at half-maximal effect
Target sequence (P18054 whole entry, looked up): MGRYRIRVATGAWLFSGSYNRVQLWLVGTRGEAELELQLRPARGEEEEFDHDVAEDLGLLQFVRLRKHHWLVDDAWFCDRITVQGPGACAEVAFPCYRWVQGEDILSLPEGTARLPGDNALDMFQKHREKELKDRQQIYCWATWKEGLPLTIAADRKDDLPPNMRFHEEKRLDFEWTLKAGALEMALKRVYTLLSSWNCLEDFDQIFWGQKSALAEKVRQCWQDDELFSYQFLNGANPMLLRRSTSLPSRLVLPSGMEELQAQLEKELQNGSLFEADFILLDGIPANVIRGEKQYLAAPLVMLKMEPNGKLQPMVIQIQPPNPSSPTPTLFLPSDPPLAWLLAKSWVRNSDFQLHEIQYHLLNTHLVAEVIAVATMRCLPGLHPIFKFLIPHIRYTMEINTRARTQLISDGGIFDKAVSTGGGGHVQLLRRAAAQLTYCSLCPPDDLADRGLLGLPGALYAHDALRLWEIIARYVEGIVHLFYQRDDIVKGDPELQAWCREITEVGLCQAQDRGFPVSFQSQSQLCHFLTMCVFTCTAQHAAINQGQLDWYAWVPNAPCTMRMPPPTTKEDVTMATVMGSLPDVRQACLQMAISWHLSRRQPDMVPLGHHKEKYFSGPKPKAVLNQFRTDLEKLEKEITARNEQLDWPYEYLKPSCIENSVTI
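Purified human 12hLO at 150 nM in 25 mM Hepes, 0.01% Triton X-100, pH 7.0, preincubated 15 min at room temperature with compound. Reaction started with 40 uM arachidonic acid, 30 min at room temperature. Hydroperoxide measured by Fe-xylenol orange, 573/405 nm absorbance ratio.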
HT1080NT lethal: qHTS for induction of synthetic lethality in tumor cells producing 2HG: qHTS for the HT-1080-NT fibrosarcoma cell line. Potency, µM (highest dose often 46.1 µM), inactives show at the top dose activity, negative = less viability, most hits filed as cytotoxic. HT-1080-NT fibrosarcoma viability, CellTiter-Glo ATP luminescence, 48 h. 1.6% of 360,000 active;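 also: NT is the 2HG producing partner of a matched IDH1 knockdown line; potency is read from the fitted curve at half-maximal effect; 0% = DMSO-treated cells and -100% = media-only wells without cells; nearly all actives have a fitted effect of over 55% in size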
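HT-1080-NT fibrosarcoma cells (2HG-overproducing), 750 cells/well in RPMI with 5% FBS, dosed after 2 h and incubated 48 h at 37C. CellTiter-Glo luminescence normalized to DMSO and no-cell wells; concentration-response curves fitted and classed.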
HT1080 IDH1KD tx: qHTS for induction of synthetic lethality in tumor cells producing 2HG: qHTS for the HT-1080-IDH1KD cell line. HT-1080 IDH1 knockdown viability, ATP luminescence, 48 h. Potency, µM (top dose mostly 46.1 µM), for inactives: at the highest dose activity, negative = toxicity, actives largely listed as cytotoxic. 2% of 360,000 active. AID 686971, 2013;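 also: potency is read from the fitted curve at half-maximal effect; 0% = DMSO wells and -100% = cell-free medium wells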
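Luminescent ATP read-out (CellTiter-Glo, 10 min at room temperature) after 48 h compound exposure at 37 °C gave viability of IDH1-knockdown HT-1080 cells. Activity was normalised to DMSO and cell-free wells, then fitted as concentration-response curves.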
IL1B secr inh: qHTS for Inhibitors of Inflammasome Signaling: IL-1-beta AlphaLISA Primary Screen | activity change, % at 57.5 µM | 4.7% of 360,000 active | THP-1 LPS/ATP IL-1B secretion, AlphaLISA, 16 h; active compounds read low | AID 743279, 2014; in the data active = activity change below about -50%; inconclusive = mostly about -30% to -49%
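Secreted IL-1B measured by AlphaLISA bead assay after 16 h compound exposure of THP-1 cells; compounds (final up to 57.5 uM) added 1 h before LPS (250 ng/mL) and ATP (1.25 mM) stimulation; lower signal means less secretion.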
An asterisk follows results filed as active; ? = inconclusive; nt = no result shown; ! = a repeat was not active; [ ] = remark or other dose. Unless noted, calls follow the shape of the dose curve; as a rule, active = well fitted curve in the direction sought with a large enough effect; inconclusive = small, poorly fitted or top-dose-only effect, or another doubt; inactive = no such curve, though single readings can be large; an effect the other way counts as inactive or inconclusive. Unless noted, % is scaled to controls: 0 for no effect and ±100 for the full control effect.

SMILES	DT40 TDP1 CPT	TDP1 cell noCPT	ALOX12 inh	HT1080NT lethal	HT1080 IDH1KD tx	IL1B secr inh
CC(=O)Nc1cnc(-c2ccccc2O)cn1	?	-21%	?	?	-11%	24
CC(C)(C)n1cc(C(=O)c2ccccc2)cc1-c1ccccc1	26µM*	?	?	19%	7%	18
CCCCNS(=O)(=O)c1ccc(OCC(=O)N2CCN(Cc3ccc4c(c3)OCO4)CC2)cc1	10µM*	?	-25%	-8%	-1%	-29
O=C1c2ccccc2-c2cccc3cccc1c23	21µM*!	18µM*!	?	17%	1%	-17
O=C(NCCN1CCC2(CC1)C(=O)NCN2c1ccccc1)c1ccc(F)c(F)c1	nt	nt	-26%	nt	nt	nt
COc1cccc(N2CCN(C(=O)C3CCN(S(=O)(=O)c4ccc5c(c4)oc(=O)n5C)CC3)CC2)c1	16µM*	18µM*	6%	1%	8%	-3
CCCCCn1c(=O)c(C(=O)Nc2ccccc2N)c(O)c2ccccc21	?	21µM*	-2%	0%	9%	7
CC(=O)c1ccc(NC(=O)NC[C@H]2C[C@@H]3CCN2C[C@@H]3CN2CCC(C)CC2)cc1	nt	nt	13%[176 µM]	nt	nt	nt
CCc1ccc(NP(=O)(Oc2ccccc2F)Oc2ccccc2F)cc1	?	?	-13%	18µM*	23µM*	-102*
COCC(=O)NC[C@H]1C[C@@H]2CCN1C[C@@H]2CN1CCC(C)CC1	nt	nt	45%[176 µM]	nt	nt	nt
N#Cc1cc(NC(=O)c2ccc(Cl)cc2)ccc1Sc1ccccc1	21µM*	16µM*	-1%	?	21µM*	-61*
CC1C(OC(=O)CCC(=O)NC(C)(C)CO)O[C@H]2OC3(C)CC[C@H]4[C@H](C)CCC1C24OO3 (stereo partly drawn)	0.82µM*	0.037µM*	-2%	?	10µM*	-68*
O=[N+]([O-])c1ccc(NCCNS(=O)(=O)c2ccccc2)c2ncccc12	nt	nt	-4%	nt	nt	nt
CCc1ccc2c(CN3CC=C(c4ccccc4)CC3)cc(=O)oc2c1	?	16µM*	?	4%	0%	10
O=C1NCN(c2ccccc2)C12CCN(C(c1ccccc1)c1nnnn1C1CCCC1)CC2 (stereo not drawn)	?	?	?	-1%	-8%	?
CCOC(=O)[C@]12Cc3cc4ccccc4cc3[C@H]1N(Cc1ccccc1)C(=O)c1ccccc12	16µM*	21µM*	?	16µM*	15µM*	-110*
CC1=C(O)C(=O)[C@H]2O[C@@H]2C1=O	7.5µM*	11µM*	?	nt	nt	nt
CCOCCOC(C)=O	6%[92.5 µM]	0%[92.5 µM]	-6%[57.4 µM]	nt	nt	nt
O=C(COc1ccc2ccccc2c1)N1CCN(CC2CC3C=CC2C3)CC1 (stereo not drawn)	18µM*	18µM*	?	-15%	-15%	-14
C[C@H]1CC[C@@H]2[C@@H](C)[C@H]3C(C[C@H]4C5CC[C@H]6C[C@@H](O)CC[C@]6(C)C5CC[C@]34C)N2C1 (stereo partly drawn)	nt	nt	-5%	nt	nt	nt
CCc1ccc(N2CC(C(=O)OCC(=O)Nc3ccc(C#N)c(Cl)c3)CC2=O)cc1 (stereo not drawn)	nt	nt	-25%	nt	nt	nt
O=C(N/N=C/c1cc(Br)c(Br)s1)c1ccncc1	13µM*	9.2µM*	-11%	-12%	-25%	60
Brc1ccccc1CNCCc1ccc2c(c1)OCO2	?	?	?	-26%	-20%	-13
C=CCn1c(O)c(C(=O)CCCCCC)c(=O)[nH]c1=O	12µM*	8.2µM*	0%	?	?	33
CCC(C)NC(=O)c1c(N)n(CCCOC)c2nc3ccccc3nc12 (stereo not drawn)	-6%	?	-4%	-4%	-4%	?
C[C@H]1C=CC(=O)O[C@H]1c1ccccc1	?	?	0%	-25%	-20%	-105*
O=c1c2ccccc2nc(/C=C/c2ccc(F)cc2)n1-c1ccccn1	?	18µM*	nt	35%	15%	7
COc1ccc(-n2c(/C=C\c3ccccc3F)nc3ccccc3c2=O)c(OC)c1	15µM*	23µM*	-24%	nt	nt	nt
O=C(c1ccc(Cl)cc1)c1cn(Cc2ccccc2)c2cc3c(cc2c1=O)OCCO3	?	23µM*	0%	nt	nt	nt
C=CCN1C(=O)NC(=O)/C(=C/c2cccn2C)C1=O	?	?	?	-11%	-9%	0

Screening data from PubChem.
